Reference: PubChem BioAssay (Tox21)
Values joined by “and” are separate entries in the source; they are usually repeats but may differ in a detail not shown here. Identical values can stand only once. Inconclusive results are not listed. Active and inactive are the calls of the source. Unless noted, calls follow the shape of the dose curve; as a rule, active = well fitted curve in the direction sought with a large enough effect in the repeat runs; inconclusive = weak or mixed curves; inactive = no such curve, though single readings can be large; an effect the other way counts as inactive or inconclusive.

Key:
[1] = qHTS assay for small molecules that induce genotoxicity in human embryonic kidney cells expressing luciferase-tagged ATAD5 (AID 651632); also: % is scaled to controls: 0 for no effect and ±100 for the full control effect; nearly all actives have a fitted effect of over 15% in size
Procedure, shortened: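 HEK293T cells carrying a luciferase reporter tagged to ATAD5 were exposed to compound or DMSO vehicle for 16 hr at 37C, 5% CO2. Amplite was added, and after 30 min at room temperature luciferase activity was read as a marker of ATAD5 induction.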

[2] = qHTS assay for small molecule agonists of the p53 signaling pathway - cell viability (AID 651633; calls by dose curve;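 also: p53RE-bla HCT reporter cells with a stable beta-lactamase p53 reporter; series mostly up to about 83 µM; % is scaled to controls: 0 for no effect and ±100 for the full control effect; nearly all actives have a fitted effect of over 30% in size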)
Procedure, shortened: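 p53RE-bla cells were treated with compound for 16 hours at 37 C. Cytotoxicity was then measured as CellTiter-Glo luminescence after 30 min at room temperature.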

[3] = qHTS assay for small molecules that induce genotoxicity in human embryonic kidney cells expressing luciferase-tagged ATAD5 - cell viability (AID 651634; calls by dose curve; also: nearly all actives have a fitted effect of over 25% in size; also: potency is read from the fitted curve at half-maximal effect)
Procedure, shortened: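 HEK293T cells expressing luciferase-tagged ATAD5 were exposed to compound or DMSO for 15.5 hr at 37C, 5% CO2. Viability was then read as live-cell protease activity by CellTiter-Fluor fluorescence after 30 min at 37C.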

[4] = qHTS assay to test for compound auto fluorescence at 590 nm (red) in HepG2 cells (AID 720674); also: % is scaled to controls: 0 for no effect and ±100 for the full control effect
Procedure, shortened: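 Fluorescence at 590 nm emission following 540 nm excitation was recorded from HepG2 wells one hour after compound transfer, with DMSO-only wells as vehicle and Rose Bengal sodium equivalency as the scale.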

[5] = qHTS assay to test for compound auto fluorescence at 535 nm (green) in HepG2 cells (AID 720675); also: % is scaled to controls: 0 for no effect and ±100 for the full control effect
[6] = qHTS assay to test for compound auto fluorescence at 460 nm (blue) in HEK293 cells (AID 720678); also: % is scaled to controls: 0 for no effect and ±100 for the full control effect
Procedure, shortened: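 After cell attachment (4-5 hr, 37C), compounds were pinned onto HEK293 monolayers in 10% dialyzed FBS medium. The blue channel (405/460 nm) was read following overnight culture. Equivalency was calculated against triamterene.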

[7] = qHTS assay to test for compound auto fluorescence at 590 nm (red) in HEK293 cells (AID 720679); also: % is scaled to controls: 0 for no effect and ±100 for the full control effect
Procedure, shortened: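 Plates of HEK293 cells (10% dialyzed FBS) are treated with 23 nL compound or DMSO vehicle after a 4-5 hr attachment period, incubated overnight at 37C, and read for red fluorescence at 540/590nm.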

[8] = qHTS assay to test for compound auto fluorescence at 535 nm (green) in HEK293 cells (AID 720680); also: % is scaled to controls: 0 for no effect and ±100 for the full control effect
[9] = qHTS assay to test for compound auto fluorescence at 460 nm (blue) in HEK293 cell free culture (AID 720681); also: % is scaled to controls: 0 for no effect and ±100 for the full control effect
Procedure, shortened: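 Compounds were added to cell-free DMEM with 10% FBS and fluorescence read directly. The blue channel used 405 nm excitation and 460 nm emission, with triamterene as the reference fluorophore.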

[10] = qHTS assay to test for compound auto fluorescence at 535 nm (green) in HEK293 cell free culture (AID 720682); also: % is scaled to controls: 0 for no effect and ±100 for the full control effect
Procedure, shortened: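 No cells present: wells hold DMEM supplemented with 10% FBS, into which compound or vehicle is pinned. Green emission is then recorded (485 nm excitation, 535 nm emission) and scaled to fluorescein.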

[11] = qHTS assay to test for compound auto fluorescence at 590 nm (red) in HEK293 cell free culture (AID 720683); also: % is scaled to controls: 0 for no effect and ±100 for the full control effect
Procedure, shortened: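 Cell-free wells of DMEM with 10% FBS received compound, and intrinsic fluorescence was read at excitation/emission 540/590 nm. Values expressed as equivalence to Rose Bengal sodium.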

[12] = qHTS assay to test for compound auto fluorescence at 460 nm (blue) in HepG2 cell free culture (AID 720685); also: % is scaled to controls: 0 for no effect and ±100 for the full control effect
Procedure, shortened: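 Compound (23 nL) or DMSO pinned into cell-free MEM with 10% FBS; blue fluorescence read at 405/460 nm excitation/emission, expressed as auto-fluorescence equivalency to triamterene.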

[13] = qHTS assay to test for compound auto fluorescence at 535 nm (green) in HepG2 cell free culture (AID 720686); also: % is scaled to controls: 0 for no effect and ±100 for the full control effect
[14] = qHTS assay to test for compound auto fluorescence at 460 nm (blue) in HepG2 cells (AID 720687); also: % is scaled to controls: 0 for no effect and ±100 for the full control effect
Procedure, shortened: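 HepG2 cells in MEM with 10% FBS, attached overnight at 37 C, were exposed to compound or DMSO for 1 hr at 37 C, 5% CO2. Blue fluorescence was read at 405/460 nm, with triamterene as reference fluorophore.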

[15] = qHTS assay for small molecule disruptors of the mitochondrial membrane potential (AID 720635); also: potency is read from the fitted curve at half-maximal effect
Procedure, shortened: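 HepG2 cells exposed to compound 1 hr at 37C, then Mito-MPS dye 30 min. Ratio read of aggregate (540/590 nm) versus monomer (490/535 nm) fluorescence.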

[16] = qHTS assay for small molecule disruptors of the mitochondrial membrane potential - cell viability (AID 720634; calls by dose curve;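 also: human HepG2 liver cancer cells; series mostly up to about 83 µM; % is scaled to controls: 0 for no effect and ±100 for the full control effect; nearly all actives have a fitted effect of over 20% in size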)
Procedure, shortened: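 HepG2 cells seeded overnight at 37 C, then exposed to compound or DMSO for 1 hr at 37 C, 5% CO2. m-MPI dye added, then CellTiter-Glo for 30 min at room temperature; viability read as ATP luminescence.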

[17] = qHTS assay to test for compound auto fluorescence at 590 nm (red) in HepG2 cell free culture (AID 720684); also: % is scaled to controls: 0 for no effect and ±100 for the full control effect
Procedure, shortened: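 Compound was pinned into wells holding MEM with 10% FBS and no cells, and red fluorescence was read at Ex/Em 540/590 nm. Signal is expressed as auto fluorescence equivalency relative to Rose Bengal sodium.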

[18] = biological target: Glucocorticoid receptor (Homo sapiens) (UniProt P04150); assay: qHTS assay to identify small molecule agonists of the glucocorticoid receptor (GR) signaling pathway (AID 720691; active = well fitted activation curve with a large enough effect in the signal ratio in the repeat runs, not every such curve was filed as active; the % refers to the signal ratio; also: % is scaled to controls: 0 for no effect and ±100 for the full control effect)
Sequence of Glucocorticoid receptor (Homo sapiens) (P04150 whole entry, looked up): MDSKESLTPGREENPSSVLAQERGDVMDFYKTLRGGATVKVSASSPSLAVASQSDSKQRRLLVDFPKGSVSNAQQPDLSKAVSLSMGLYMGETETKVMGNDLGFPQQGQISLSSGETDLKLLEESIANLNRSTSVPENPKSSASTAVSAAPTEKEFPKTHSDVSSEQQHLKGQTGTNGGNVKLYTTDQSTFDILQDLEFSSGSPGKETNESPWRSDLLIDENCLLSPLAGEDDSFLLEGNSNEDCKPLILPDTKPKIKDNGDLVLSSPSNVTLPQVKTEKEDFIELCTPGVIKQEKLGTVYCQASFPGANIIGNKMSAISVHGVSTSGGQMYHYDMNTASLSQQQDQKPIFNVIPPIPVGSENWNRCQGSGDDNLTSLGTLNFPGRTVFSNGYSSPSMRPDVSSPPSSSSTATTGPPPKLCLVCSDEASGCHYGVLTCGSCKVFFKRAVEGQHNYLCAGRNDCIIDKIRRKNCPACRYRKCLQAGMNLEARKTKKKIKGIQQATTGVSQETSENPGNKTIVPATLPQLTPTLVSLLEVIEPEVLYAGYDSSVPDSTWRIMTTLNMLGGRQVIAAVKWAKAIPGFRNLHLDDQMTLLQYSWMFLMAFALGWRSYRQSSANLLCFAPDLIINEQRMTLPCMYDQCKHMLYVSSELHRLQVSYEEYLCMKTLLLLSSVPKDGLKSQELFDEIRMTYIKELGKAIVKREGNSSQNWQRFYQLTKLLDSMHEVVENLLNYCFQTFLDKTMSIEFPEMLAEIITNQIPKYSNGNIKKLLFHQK
Procedure, shortened: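 GR-bla HeLa cells (beta-lactamase reporter under glucocorticoid response element) were plated 4 h at 37 C/5% CO2, given compounds in DMSO, and incubated 18 h at 37 C. LiveBLAzer B/G FRET substrate was added for 2 h at room temperature, then fluorescence intensity read.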

[19] = biological target: Glucocorticoid receptor (Homo sapiens) (UniProt P04150); assay: qHTS assay to identify small molecule antagonists of the glucocorticoid receptor (GR) signaling pathway (AID 720692; active = well fitted inhibition curve with a large enough effect in the signal ratio in the repeat runs, not every such curve was filed as active; the % refers to the signal ratio; also: potency is read from the fitted curve at half-maximal effect)
Procedure, shortened: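 GR-bla HeLa cells (beta-lactamase reporter under glucocorticoid response element) were pre-plated 4 h at 37 C, treated with compounds plus 5 nM dexamethasone (final) for 18 h, then read by LiveBLAzer B/G FRET fluorescence after 2 h.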

NNCCO
inactive: Potency [1] | Potency [2] | Potency [3] | outcome [4] | outcome [5] | outcome [6] | outcome [7] | outcome [8] | outcome [9] | outcome [10] | outcome [11] | outcome [12] | outcome [13] | outcome [14]

CC(C)[C@@H](C(=O)O[C@@H](C#N)c1cccc(Oc2ccccc2)c1)c1ccc(Cl)cc1
inactive: Potency [1] | Potency [2] | Potency [3] | outcome [4] | outcome [5] | outcome [6] | outcome [7] | outcome [8] | outcome [9] | outcome [10] | outcome [11] | outcome [12] | outcome [13] | outcome [14]
active: Potency [15] 12.4 µM and 30.6 µM

COP(=O)(OC)OC(Br)C(Cl)(Cl)Br (stereo unspecified)
inactive: Potency [3] | Potency [16] | outcome [4] | outcome [5] | outcome [6] | outcome [8] | outcome [9] | outcome [10] | outcome [11] | outcome [17] | outcome [12] | outcome [13] | outcome [14] | Potency [18] | Potency [19]

O=C(O)CCCOc1ccc(Cl)cc1Cl
inactive: Potency [2] | Potency [16] | outcome [4] | outcome [5] | outcome [6] | outcome [7] | outcome [8] | outcome [9] | outcome [10] | outcome [11] | outcome [12] | outcome [13] | outcome [14]

Nc1c(Br)cc(Br)c2c1C(=O)c1ccccc1C2=O
inactive: Potency [1] | Potency [3] | Potency [16] | fluorescence, relative to Rose Bengal [4] -0.0013% [at 18.6 µM] | fluorescence, % of fluorescein control [5] 0.0991% [at 18.6 µM] | fluorescence, % of triamterene [6] -0.127% [at 18.6 µM] | fluorescence, % of fluorescein [8] -0.0125% [at 18.6 µM] | activity change [10] 0.0661% [at 18.6 µM] | fluorescence, % of fluorescent control [11] -0.754% [at 18.6 µM] | fluorescence, % of fluorescent control [12] -0.366% [at 18.6 µM] | fluorescence, % of fluorescein control [13] -0.0249% [at 18.6 µM] | fluorescence, % of fluorescent control [14] -0.122% [at 18.6 µM]
active: Potency [15] 2.29 µM

C[C@]12C=CC3=C4CCC(=O)C=C4CC[C@H]3[C@@H]1CC[C@@H]2O
inactive: Potency [1] | Potency [3] | Potency [16] | outcome [4] | outcome [5] | outcome [7] | outcome [8] | outcome [10] | outcome [11] | outcome [17] | outcome [13]

O=P(OCC(Br)CBr)(OCC(Br)CBr)OCC(Br)CBr (stereo unspecified)
inactive: Potency [1] | Potency [2] | Potency [3] | outcome [4] | outcome [5] | outcome [6] | outcome [7] | outcome [8] | outcome [9] | outcome [10] | outcome [11] | outcome [17] | outcome [12] | outcome [13] | outcome [14] | Potency [18]
active: Potency [19] 55.7 µM

O=C(Cc1ccccc1)c1ccccc1
inactive: Potency [1] | Potency [2] | Potency [3] | Potency [16] | outcome [4] | outcome [5] | outcome [6] | outcome [8] | outcome [9] | outcome [10] | outcome [11] | outcome [17] | outcome [12] | outcome [13] | outcome [14] | Potency [18]

[Cl-].[Cl-].[Hg+2]
active: Potency [3] 5.31 µM and 30.5 µM and 61.1 µM
inactive: outcome [4] | outcome [5] | outcome [6] | outcome [8] | outcome [9] | outcome [10] | outcome [11] | outcome [17] | outcome [12] | outcome [13] | outcome [14]
